Test results published in PubChem BioAssay (NCATS).
Inconclusive results are not listed. Calls of active or inactive are those of the source. The call rests on the fitted dose curve; in most records, active means well fitted curve in the direction sought with a large enough effect; inconclusive means small, poorly fitted or top-dose-only effect, or another doubt; inactive means no such curve, though single readings can be large; an effect the other way counts as inactive or inconclusive.

Columns and labels:
MCC-13 = assay: qHTS assay to identify novel small-molecules to repurpose for Merkel cell carcinoma treatment (AID 1296009); settings: MCC and control cell lines, CellTiter-Glo viability, 72 h; series mostly up to 46 µM; further: nearly all actives have a fitted effect of over 60% in size
Summary of the method: (§1)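 After compound transfer in DMSO, plates were kept 72 hr at 37 degree celsius. Luminescent ATP signal from CellTiter-Glo served as viability measure, normalized against DMSO and no-cell controls.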

MCC-26 = assay: as above; settings: MCC and control cell lines, CellTiter-Glo viability, 72 h; series mostly up to 46 µM
Summary of the method: as §1

MKL-1 = assay: as above; settings: MCC and control cell lines, CellTiter-Glo viability, 72 h; series mostly up to 46 µM
Summary of the method: as §1

MKL-2 = assay: as above; settings: MCC and control cell lines, CellTiter-Glo viability, 72 h; series mostly up to 46 µM
Summary of the method: as §1

UISO = assay: as above; settings: MCC and control cell lines, CellTiter-Glo viability, 72 h; series mostly up to 46 µM
Summary of the method: as §1

WaGa = assay: as above; settings: MCC and control cell lines, CellTiter-Glo viability, 72 h; series mostly up to 46 µM
Summary of the method: as §1

C33A = assay: Primary qHTS to identify gynecologic anti-cancer compounds using libraries of approved drugs and bioactive compounds (AID 1345084); settings: Gynecologic cancer cell panel viability, ATPlite luminescence, 48 h; series mostly up to 57.5 µM; further: nearly all actives have a fitted effect of over 55% in size
Summary of the method: (§2)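 Five-point cytotoxicity, 48 h drug exposure at 37 C, 5% CO2, on cells seeded 16 h beforehand. ATP content read by ATPlite luminescence.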

CASKI = assay: as above; settings: Gynecologic cancer cell panel viability, ATPlite luminescence, 48 h; series mostly up to 57.5 µM
Summary of the method: as §2

Es-2 = assay: as above; settings: Gynecologic cancer cell panel viability, ATPlite luminescence, 48 h; series mostly up to 57.5 µM
Summary of the method: as §2

HeLa = assay: as above; settings: Gynecologic cancer cell panel viability, ATPlite luminescence, 48 h; series mostly up to 57.5 µM
Summary of the method: as §2

Hek293T = assay: as above; settings: Gynecologic cancer cell panel viability, ATPlite luminescence, 48 h, control line for the selectivity index; series mostly up to 57.5 µM
Summary of the method: as §2

JEG-3 = assay: as above; settings: Gynecologic cancer cell panel viability, ATPlite luminescence, 48 h; series mostly up to 57.5 µM
Summary of the method: as §2

OV90 = assay: as above; settings: Gynecologic cancer cell panel viability, ATPlite luminescence, 48 h; series mostly up to 57.5 µM
Summary of the method: as §2

PA-1 = assay: as above; settings: Gynecologic cancer cell panel viability, ATPlite luminescence, 48 h; series mostly up to 57.5 µM
Summary of the method: as §2

Tov-21-G = assay: as above; settings: Gynecologic cancer cell panel viability, ATPlite luminescence, 48 h; series mostly up to 57.5 µM
Summary of the method: as §2

Tov112D = assay: as above; settings: Gynecologic cancer cell panel viability, ATPlite luminescence, 48 h; series mostly up to 57.5 µM
Summary of the method: as §2

SKOV3 = assay: as above; settings: Gynecologic cancer cell panel viability, ATPlite luminescence, 48 h; series mostly up to 57.5 µM
Summary of the method: as §2

[1] = Drug repurposing screens with cells derived from glioblastoma tumor samples (AID 1345199); settings: GBM patient neurospheres viability, ATP luminescence, 48 h; Potency: tumour line A unless noted; series mostly up to 45.9 µM; further: nearly all actives have a fitted effect of over 40% in size
Summary of the method: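 Four patient lines of CD133+ GBM neurospheres were screened at several concentrations; hits were retested in those lines plus three slower-growing GBM lines, using 48-hour treatment and ATP-based viability.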

Measured: Potency

CC(N[C@H]1C[C@H]1c1ccccc1)c1ccc2c(c1)OCCO2 (some centres not stated)
not listed: SKOV3 | [1]
inactive: all other assays above

CC(Cc1ccc(O)cc1)NCC(O)c1cc(O)cc(O)c1 (configuration not stated)
not listed: C33A | OV90
inactive: all other assays above

c1cc2ccc3cccc4ccc(c1)c2c34
not listed: Tov112D
inactive: all other assays above

O=C(O)COc1nc(Cl)c(Cl)cc1Cl
inactive: all assays above

CCOCCOC(C)=O
not listed: Hek293T | PA-1
inactive: all other assays above

CC(O)CN1CCN(CC(=O)[O-])CCN(CC(=O)[O-])CCN(CC(=O)[O-])CC1.[Gd+3] (configuration not stated)
inactive: all assays above

CN1[C@H]2CC(O)C[C@H]1[C@H]1O[C@H]12 (some centres not stated)
inactive: MCC-13 | MCC-26 | MKL-1 | MKL-2 | WaGa

CC(C)[C@H]1C(=O)N[C@H](CO)Cc2c[nH]c3cccc(c23)N1C
inactive: MCC-13 | MCC-26 | MKL-1 | MKL-2 | WaGa

O=C(O)c1cc(Oc2ccc(C(F)(F)F)cc2Cl)ccc1[N+](=O)[O-]
not listed: Hek293T | JEG-3
inactive: all other assays above
